Source: PubChem BioAssay (NCI)
The panel holds about 83,000 compounds, 20% with a hit somewhere; the sample as a whole holds those more often.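 Interpretation: 100, growth as untreated; towards 0, rising growth inhibition; 0, no net growth; 0 to -100, cell death. Compounds scoring below 10 were considered active.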 Activity calls are given as the source filed them.

Experiments:
Assay in all cases: NCI-60 one-dose screen, 48 h (100 = growth as untreated, 0 = no growth, -100 = all killed)
Details in all cases: 10 µM unless noted
[1] = system: DU-145 prostate
[2] = system: K-562 leukemia
[3] = system: MALME-3M melanoma
[4] = system: MDA-MB-231 breast
[5] = system: RXF 393 renal
[6] = system: SF-268 CNS
[7] = system: SF-295 CNS
[8] = system: SF-539 CNS
[9] = system: UACC-257 melanoma
[10] = system: M14 melanoma
[11] = system: HCT-15 colon
[12] = system: HT29 colon
[13] = system: SNB-75 CNS
[14] = system: SNB-19 CNS
[15] = system: U251 CNS
[16] = system: PC-3 prostate
[17] = system: SK-MEL-5 melanoma
[18] = system: UACC-62 melanoma
[19] = system: LOX IMVI melanoma
[20] = system: SK-MEL-28 melanoma

Measured: growth

O=C(NOCCO)c1ccc2cncn2c1Nc1ccc(I)cc1F
inactive: [1] 64.6% | [2] 38.2% | [4] 31.6% | [6] 74.5% | [7] 91.9% | [8] 66.2% | [11] 66.7% | [13] 81.1% | [14] 57.8% | [15] 40.4% | [16] 81% | [17] 47% | [19] 19.9%
active: [3] 1.32% | [5] -6.5% | [9] -20.7% | [10] 5.3% | [12] 9.38% | [18] 3.07% | [20] 3.91%

CCCCN1C(=O)c2cccc3c(-c4ccc5c(c4)ncn5C4CCCCC4)ccc(c23)C1=O
inactive: [1] 101% | [2] 86% | [3] 95.4% | [4] 108% | [5] 118% | [6] 106% | [7] 96.7% | [8] 101% | [9] 103% | [10] 92.1% | [11] 106% | [12] 84.1% | [13] 92.3% | [14] 106% | [15] 98.3% | [16] 94.3% | [17] 107% | [18] 92.8% | [19] 102% | [20] 117%

CC(=O)CC1CCCC1c1ccc2ccccc2c1 (stereo not given)
inactive: [1] 107% | [2] 104% | [3] 99.1% | [4] 102% | [5] 109% | [6] 102% | [7] 106% | [8] 95.8% | [9] 97.8% | [10] 109% | [11] 103% | [12] 95.8% | [13] 93.8% | [14] 104% | [15] 94.4% | [16] 91.9% | [17] 101% | [18] 99.6% | [19] 97.8% | [20] 103%

COc1cc2cc(NCc3ccc(F)cc3)nc(C)c2cc1OC
active: [8] -4.69% | [19] 6.57%
inactive: [1] 58.1% | [2] 11.7% | [3] 87.7% | [4] 45.9% | [5] 59.7% | [6] 50.7% | [7] 40.7% | [9] 88.8% | [10] 32.2% | [11] 50.9% | [12] 11.9% | [13] 101% | [14] 43.8% | [15] 29.7% | [16] 48.2% | [17] 38.3% | [18] 27.8% | [20] 35.4%

CC(C)CC(=O)Nc1n[nH]c2c1CN(C(=O)C1CCN(C)CC1)C2(C)C
inactive: [1] 15.2% | [2] 11.1% | [3] 34.9% | [6] 12.1% | [7] 41.6% | [9] 15.5% | [10] 22.2% | [11] 78.8% | [14] 11.5% | [16] 16.1%
active: [4] 8.95% | [5] -37.2% | [8] -22.3% | [12] -1.54% | [13] -19.8% | [15] 2.91% | [17] -35.7% | [18] -19.1% | [19] 9.19% | [20] 9.19%

Cn1cnc2c(F)c(Nc3ccc(Br)cc3Cl)c(C(=O)NOCCO)cc21
inactive: [1] 69.6% | [2] 47.2% | [4] 24.7% | [5] 14.7% | [6] 77.2% | [7] 82.8% | [8] 69% | [11] 70% | [13] 71.6% | [14] 52.3% | [15] 46.2% | [16] 90.7% | [17] 38.2% | [19] 27.6%
active: [3] -16.2% | [9] -21.2% | [10] 6.05% | [12] 7.16% | [18] -26.6% | [20] -5.61%

O=C(O)c1ccc(Nc2ncc3c(n2)-c2ccc(Cl)cc2C(c2c(F)cccc2F)=NC3)cc1
inactive: [1] 72.1% | [2] 23.3% | [3] 76.5% | [4] 51.7% | [5] 43.8% | [6] 52.6% | [7] 39.3% | [8] 59.4% | [9] 46.4% | [10] 57.5% | [11] 50.5% | [12] 30.2% | [13] 48.8% | [14] 54.6% | [15] 42.5% | [16] 51.3% | [17] 60.6% | [18] 51.6% | [19] 33% | [20] 75.1%

COc1cc2nc(Nc3cccc(Cl)c3)nc(N)c2cc1OC
inactive: [1] 32.3% | [2] 24% | [3] 107% | [4] 60.3% | [5] 45.4% | [6] 77.1% | [7] 108% | [8] 90.3% | [9] 90.3% | [10] 78.4% | [13] 94.5% | [14] 106% | [15] 66.4% | [16] 53.9% | [17] 64.5% | [18] 96.3% | [19] 59.8% | [20] 83.8%
active: [11] 6.41% | [12] 6.72%

CN(C[C@@H]1COCCO1)S(=O)(=O)Nc1ccc2ccc3ncc(-c4cnn(C)c4)cc3c(=O)c2c1
active: [5] -2.79% | [8] 0.172%
inactive: [1] 44% | [2] 39.5% | [3] 46% | [4] 49.5% | [6] 35% | [7] 19.3% | [9] 69.3% | [10] 35.3% | [11] 26% | [12] 51.3% | [13] 13.6% | [14] 80.7% | [15] 37.4% | [16] 45.6% | [17] 36% | [18] 36.2% | [19] 30.1% | [20] 59.7%

CCNC(=O)C#Cc1ccc2c(C(=Nc3ccc(CN(C)C)cc3)c3ccccc3)c(O)[nH]c2c1
inactive: [1] 44.3% | [6] 47.8% | [7] 59.8% | [11] 27.7% | [14] 29.5% | [15] 22.4% | [16] 44.4% | [17] 17%
active: [2] 9.16% | [3] -11.3% | [4] 3.36% | [5] -33.7% | [8] -6.1% | [9] -36.3% | [10] -33.7% | [12] -40% | [13] 3.23% | [18] -32.5% | [19] -75.7% | [20] -11.6%

CN(C)C1CCN(C(=O)c2ccc(NC(=O)Nc3ccc(-c4nc(N5CCOCC5)nc(N5CCOCC5)n4)cc3)cc2)CC1
inactive: [2] 14.4% [2.5 µM] | [4] 17.2% [2.5 µM] | [6] 10.6% [2.5 µM] | [11] 74.1% [2.5 µM]
active: [1] 2.99% [2.5 µM] | [3] -34.1% [2.5 µM] | [5] -40.4% [2.5 µM] | [7] -31.1% [2.5 µM] | [8] -53% [2.5 µM] | [9] -40% [2.5 µM] | [10] 7.46% [2.5 µM] | [12] -2.55% [2.5 µM] | [13] -51.7% [2.5 µM] | [14] 1.85% [2.5 µM] | [15] -10.5% [2.5 µM] | [16] 3.75% [2.5 µM] | [17] -39.1% [2.5 µM] | [18] -58.9% [2.5 µM] | [19] 0.487% [2.5 µM] | [20] -27.6% [2.5 µM]

CC(C)(C)c1nc(-c2cccc(NS(=O)(=O)c3c(F)cccc3F)c2F)c(-c2ccnc(N)n2)s1
active: [12] 8.76%
inactive: [1] 105% | [2] 50.8% | [3] 21.8% | [4] 47.1% | [5] 90% | [6] 105% | [7] 112% | [8] 114% | [9] 25.2% | [10] 32% | [11] 90.8% | [13] 107% | [14] 111% | [15] 113% | [16] 100% | [17] 61.1% | [18] 30.9% | [19] 24.5% | [20] 37.1%

Cn1cnc(-c2cc3nccc(Oc4ccc(NC(=S)NC(=O)Cc5ccccc5)cc4F)c3s2)c1
active: [2] 6.69%
inactive: [1] 104% | [3] 86.3% | [4] 81.2% | [5] 87.1% | [6] 84.3% | [7] 52.5% | [8] 58.7% | [9] 60.5% | [10] 96.5% | [11] 85.3% | [12] 62.6% | [13] 78.6% | [14] 96.6% | [15] 79.7% | [16] 81.3% | [17] 76.7% | [18] 93.8% | [19] 94.5% | [20] 98.3%

COc1cccc(NC(=O)Nc2ccc(Nc3ncnc4sc5c(c34)CCN(C(=O)CCl)C5)cc2)c1
inactive: [1] 118% | [2] 91.3% | [3] 116% | [4] 92.7% | [5] 99.1% | [6] 91.3% | [7] 98.1% | [8] 106% | [9] 93.4% | [10] 101% | [11] 118% | [12] 90.2% | [13] 86.4% | [14] 102% | [15] 95.5% | [16] 90.7% | [17] 106% | [18] 94.8% | [19] 94.1% | [20] 117%

Cc1nc2ccc(-n3ncc(C(=O)c4cc5ccccc5[nH]4)c3N)cc2[nH]1
active: [8] -2.11%
inactive: [1] 60.7% | [2] 17.4% | [3] 64.5% | [4] 53.9% | [5] 15.5% | [6] 50.5% | [7] 53.5% | [9] 79.5% | [10] 61.1% | [11] 30.9% | [12] 23.1% | [13] 39.9% | [14] 48.2% | [15] 24.4% | [16] 41.1% | [17] 32.8% | [18] 43.5% | [19] 14.8% | [20] 69.7%
